# BLM helicase inh = blocks DNA unwinding by human BLM helicase. Potency, µM (series often up to 56.1 µM), for the others: at the top dose activity change, negative = inhibition, hits mostly inhibitors. P54132. actives 0.2% (n = 350,000). AID 2528. recombinant BLM DNA unwinding, fluorescence dequenching;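 further: plate controls were vehicle for no effect and no enzyme for full effect; nearly all actives have a fitted effect of over 35% in size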
# WRN helicase inh = WRN helicase (human) inhibition. Q14191. Potency, µM (titrated, usually from 114 µM), for the others: top-dose activity change, negative = inhibition, most hits filed as inhibitors. actives 0.46% (n = 360,000). WRN helicase unwinding, fluorescent forked duplex, kinetic; further: nearly all actives have a fitted effect of over 55% in size
#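 Primary qHTS, 1536-well format. 20 nM WRN + compound, 15 min RT; start with 100 nM forked fluorophore/quencher duplex, 2 mM ATP (final); kinetic read ex 525/em 598 nm.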
# TRb SRC2 PPI = TRbeta-SRC2 interaction inhibition. AID 1469. TRbeta-SRC2 peptide binding, fluorescence polarization; receptor liganded with 1 µM T3. actives 0.065% (n = 280,000). Potency, µM (series often up to 106 µM), for inactives: at the top dose activity change, negative = inhibition, hits mostly inhibitors;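 further: plate controls were bound peptide for no effect and peptide without receptor for full effect; nearly all actives have a fitted effect of over 50% in size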
#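 Fluorescence polarization of 20 nM Texas Red SRC2 peptide with 0.6 uM human TRb ligand-binding domain, in Tris buffer with 1uM T3 and 5% DMSO. Incubated 5 hr ambient; normalized to unbound and bound controls.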
# RECQ1 helicase = inhibitors of human RECQ1 DNA helicase; actives 0.54% (n = 240,000); P46063; RECQ1 DNA unwinding, red fluorescence kinetic read; Potency, µM (series often up to 57.3 µM), for the others: top-dose activity, negative = inhibition, usual class: inhibitors; AID 2549;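 further: plate controls were vehicle for no effect and no enzyme for full effect; nearly all actives have a fitted effect of over 30% in size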
# Target sequence (P46063 whole entry, looked up): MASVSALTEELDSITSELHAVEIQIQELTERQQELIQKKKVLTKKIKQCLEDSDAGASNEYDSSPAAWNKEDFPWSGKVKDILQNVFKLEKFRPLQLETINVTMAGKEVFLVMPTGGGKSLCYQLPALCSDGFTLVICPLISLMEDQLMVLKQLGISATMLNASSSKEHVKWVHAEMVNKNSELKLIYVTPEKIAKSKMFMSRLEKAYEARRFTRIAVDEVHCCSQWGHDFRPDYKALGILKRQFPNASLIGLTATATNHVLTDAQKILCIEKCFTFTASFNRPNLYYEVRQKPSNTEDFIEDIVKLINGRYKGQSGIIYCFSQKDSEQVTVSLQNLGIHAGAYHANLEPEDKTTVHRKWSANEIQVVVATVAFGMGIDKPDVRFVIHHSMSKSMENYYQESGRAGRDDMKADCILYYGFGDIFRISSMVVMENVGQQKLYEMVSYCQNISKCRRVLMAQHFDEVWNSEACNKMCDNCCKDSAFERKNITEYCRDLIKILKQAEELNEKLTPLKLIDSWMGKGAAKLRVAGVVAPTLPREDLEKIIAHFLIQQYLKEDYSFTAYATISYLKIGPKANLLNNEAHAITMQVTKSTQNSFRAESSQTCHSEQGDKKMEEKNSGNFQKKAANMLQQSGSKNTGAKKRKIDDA
#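 50 nM RECQ1T1 preincubated 15 min with compound in Tris pH 8.0 buffer with MgCl2, DTT, Tween-20 and 2.5 ug/ml poly(dI-dC); started with 200 nM TAMRA/BHQ-2 forked duplex and 2 mM ATP. Unwinding read as fluorescence (525/598 nm), two reads 2 h apart.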
# TR SRC2 fluor cs = alters Texas Red total fluorescence, flagging assay interference; TRb/SRC2 Texas Red total fluorescence interference; Potency, µM (titrated, usually from 106 µM), without a hit: at the highest dose fluorescence change, negative = quenching; actives 0.29% (n = 280,000); active means well fitted curve in either direction with a large enough effect; inconclusive means small, poorly fitted or top-dose-only effect
#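 Human TRb ligand-binding domain at 0.6 uM with 20 nM Texas Red SRC2 peptide in Tris buffer containing 1 uM T3 and 5% DMSO, incubated with compound 5 h at ambient temperature. Total fluorescence (555/632 nm) calculated as parallel + 2 × perpendicular.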
# APEX1 inh = APE1 (human) endonuclease inhibition. P27695. recombinant APE1, TAMRA/BHQ-2 abasic DNA cleavage fluorescence. Potency, µM (top dose mostly 65.8 µM), for the others: at the top dose activity change, negative = inhibition, hits mostly inhibitors. AID 2517. actives 0.35% (n = 350,000);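 further: plate controls were vehicle for no effect and reference inhibitor for full effect; nearly all actives have a fitted effect of over 55% in size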
#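 Compound pre-exposure to 0.75 nM APE1, 15 min at ambient temperature. Reaction initiated with 50 nM TAMRA/BHQ-2 THF substrate, read immediately in kinetic mode, 525 nm excitation, 598 nm emission.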
# Active calls of the source: *; i = inactive; ? = inconclusive; nt = no result shown; ! = not active in a repeat; [ ] = another dose, or the depositor's remark. An excerpt weighted towards active compounds, which were near 0.91% of everything screened. Unless noted, the call rests on the fitted dose curve; in most records, active means well fitted curve in the direction sought with a large enough effect; inconclusive means small, poorly fitted or top-dose-only effect, or another doubt; inactive means no such curve, though single readings can be large; an effect the other way counts as inactive or inconclusive. Unless noted, on the % scale 0 is the no-effect control and ±100 the full control effect; potency means the concentration at half of the fitted maximal effect.
SMILES,BLM helicase inh,WRN helicase inh,TRb SRC2 PPI,RECQ1 helicase,TR SRC2 fluor cs,APEX1 inh
CC(C)(C)OC(=O)Nc1ccccc1-n1nnnc1C(C(=O)c1ccccc1)N1CCN(c2ccccn2)CC1 (stereo unspecified),nt,-5%,nt,nt,nt,nt
Cc1cccc(N2CCN(S(=O)(=O)c3ccc(S(=O)(=O)N4CCCC4)cc3)CC2)c1C,1%,1%,-2%,-10%,1%,2%
O=C(CSc1nc2ccc(Cl)cc2[nH]1)c1ccc2c(c1)OCO2,2%,3%,10%,-17%,2%,0%
O=C(/C=N/O)NCCCCNC(=O)/C=N/O,5%[12.4 µM],nt,0%[11.2 µM],i[11.5 µM],1%[11.2 µM],?
CN(C(=S)Nc1cccnc1)c1ccc(O)cc1,-3%,-11%[57.1 µM],35µM*,?,-16%,?
Cc1cc(SCC(=O)N/N=C/c2ccc(O)c(O)c2O)c(C)cc1Br,-17%,50µM*,-3%,i,-6%,?
O=C(c1ccccc1)c1ccc(O)c(O)c1O,nt,28µM*,5%[201 µM],nt,0%[201 µM],nt
COc1cc(/C=C2\C(=O)N(c3cccc(C(=O)O)c3)N=C2C)ccc1OCc1ccccc1,nt,2.7µM*,nt,nt,nt,nt
O=C(O)c1ccccc1NS(=O)(=O)c1cccc(-n2sc3ccccc3c2=O)c1,1%,11µM*,nt,nt,nt,-7%
C#CCOCCOCCOCCNc1nc(N2CCN(C(=O)CCCCCCCCCCNC(=O)[C@H](CCCCN)n3cc(C)nn3)CC2)nc(N2CCN(C(=O)CCCCCCCCCCNC(=O)[C@H](CCCN=C(N)N)n3cc(C[C@@H](C)CC)nn3)CC2)n1,nt,45µM*,nt,nt,nt,-93%
Cc1cc(C)c(S(=O)(=O)Nc2cc(SCC(=O)O)c(O)c3ccccc23)cc1C,16µM*,22µM*,-17%,-9%,-3%,?
COC(=O)/C=C\C(C#N)(C#N)N=Cc1ccc(OC)cc1,nt,56µM*,nt,nt,nt,nt
O=C(CSc1nc2c([nH]c3ccccc32)c(=O)n1-c1ccc(F)cc1)N1CCCc2ccccc21,-1%,nt,7%,nt,3%,nt
CCCCOCCOCCOC(C)=O,nt,nt,2%[201 µM],nt,-5%[201 µM],nt
Cc1cc2cc(CNC(=O)c3ccc(S(=O)(=O)N4CCCCC4)cc3)ccc2n1C,-1%,9%,-8%,4%,-3%,-2%
COc1ccc(NC(=O)c2ccco2)cc1NC(=O)c1ccc(OC(C)C)cc1,-4%,nt,-12%,nt,0.35µM*[quencher],nt
CO[C@H]1C=CO[C@@]2(C)Oc3c(C)c(O)c4c(O)c(c5c(nc6cc(C)ccn65)c4c3C2=O)NC(=O)/C(C)=C\C=C[C@H](C)[C@H](O)[C@@H](C)[C@@H](O)[C@@H](C)[C@H](OC(C)=O)[C@@H]1C,nt,nt,nt,nt,nt,-1%
C#CCOCCOCCOCCNc1nc(N2CCN(C(=O)CCCCCCCCCCNC(=O)[C@@H](CCSC)n3cc(CCO)nn3)CC2)nc(N2CCN(C(=O)CCCCCCCCCCNC(=O)[C@H](CO)n3cc(CCCCCN)nn3)CC2)n1,nt,50µM*,nt,nt,nt,?
O=C(CSc1nnc(-c2ccccc2)o1)c1cccc([N+](=O)[O-])c1,-10%,nt,-8%,nt,11µM*[quencher],nt
CC1SC(c2ccc(F)cc2)N(CCc2ccccc2)C1=O (stereo unspecified),-3%,12%,nt,nt,nt,0%
O=C(C[C@@H]1C/C=C\C[C@H](Cc2ccc(F)cc2)C(=O)OC[C@@H](Cc2c[nH]c3ccccc23)NC1=O)NCCO,nt,13%,nt,nt,nt,12µM*
NC(=O)C1CCN(c2nc(-c3cccc([N+](=O)[O-])c3)cs2)CC1,nt,nt,nt,nt,nt,-8%
O=C(c1cc(C(F)(F)F)cc(C(F)(F)F)c1)N1CCC[C@@]2(CCN(c3ccncc3)C2)C1,7%,nt,nt,-5%,nt,3%
O=S(=O)(O)c1ccc(N=Nc2cc(S(=O)(=O)O)c3ccccc3c2O)c2ccccc12,nt,nt,?,nt,100µM*[fluorescent],nt
O=C(CN1C(=O)S/C(=C\C=C\c2ccccc2)C1=O)Nc1ccc(C(=O)O)cc1,-23%,6%[11.6 µM],-7%,-9%,-3%,-11%
SMILES,BLM helicase inh,WRN helicase inh,TRb SRC2 PPI,RECQ1 helicase,TR SRC2 fluor cs,APEX1 inh
CC1=C([N+](=O)[O-])C(c2ccc(Cl)cc2)NC(=O)N1C (stereo unspecified),0%,71µM*,nt,nt,nt,-6%
Cc1ccc(CNC(=O)c2cccc3c2C(=O)c2ccc(N4CCCCC4)cc2S3(=O)=O)cc1,nt,50µM*,nt,nt,nt,19%
OCC(O)C1OC(Nc2ccc(Cl)cc2)C(O)C1O (stereo unspecified),1%,-1%,4%,-3%,-4%,0%
CCCC1=NN2C(=N)/C(=C\c3cc(C)n(Cc4ccccc4)c3C)C(=O)N=C2S1,-8%,-5%,-2%,i,-6%,-4%
Cc1[nH]c2ccccc2c1/C=N/NC(=O)c1cccc(F)c1,-10%,0%,4%,-8%,-8%,3%
CCOc1ccc(-c2nonc2NC(=O)c2oc3ccc(F)cc3c2C)cc1,-4%,nt,-16%,nt,0.79µM*[quencher],nt
O=[N+]([O-])c1ccc(C=NNC(=S)NN=Cc2ccc([N+](=O)[O-])cc2)cc1,nt,56µM*,nt,nt,nt,nt
Clc1cc(/C=N\NC2=NCCN2)cc(Cl)n1,nt,-8%,nt,nt,nt,nt
Nc1nc(=S)c2ncn(C3OC(CO)C(O)C3O)c2[nH]1 (stereo unspecified),?,28µM*,2%,?,-6%,25µM*
